Results taken from PubChem BioAssay (NCI).
About 83,000 compounds went through this panel and 20% of them were active in at least one assay; those are over-represented in the sample as a whole.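 Assay: single dose, 48 h. Readout: percent growth (0 = no net growth; negative = cell death). Active: <10.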 Activity calls are given as the source filed them.

Tests used:
Experiment in all cases: NCI-60 one-dose screen, 48 h (100 = growth as untreated, 0 = no growth, -100 = all killed)
NCI-H226 lung = conditions: 10 µM unless noted
NCI-H322M lung = conditions: 10 µM unless noted
NCI-H522 lung = conditions: 10 µM unless noted
COLO 205 colon = conditions: 10 µM
MALME-3M melanoma = conditions: 10 µM unless noted
SK-MEL-2 melanoma = conditions: 10 µM unless noted
EKVX NSCLC = conditions: 10 µM unless noted
TK-10 renal = conditions: 10 µM unless noted
ACHN renal = conditions: 10 µM unless noted
OVCAR-4 ovarian = conditions: 10 µM unless noted
SK-OV-3 ovarian = conditions: 10 µM unless noted
IGROV1 ovarian = conditions: 10 µM
NCI/ADR-RES ovarian = conditions: 10 µM unless noted
A549/ATCC NSCLC = conditions: 10 µM unless noted
SR leukemia = conditions: 10 µM
OVCAR-5 ovarian = conditions: 10 µM unless noted
SNB-75 CNS = conditions: 10 µM unless noted
HOP-92 NSCLC = conditions: 10 µM unless noted

Measured: growth

O=C(CCF)c1ccc(O)cc1
inactive: NCI-H226 lung 105% | NCI-H322M lung 101% | NCI-H522 lung 87.6% | COLO 205 colon 105% | MALME-3M melanoma 108% | SK-MEL-2 melanoma 105% | EKVX NSCLC 99.3% | TK-10 renal 106% | ACHN renal 106% | OVCAR-4 ovarian 103% | SK-OV-3 ovarian 103% | IGROV1 ovarian 100% | NCI/ADR-RES ovarian 105%

O=C(O)C1[O][Sb][O]C1C(=O)O (stereo not given)
inactive: NCI-H226 lung 93.9% | NCI-H322M lung 101% | A549/ATCC NSCLC 103% | COLO 205 colon 109% | MALME-3M melanoma 86.8% | SK-MEL-2 melanoma 96.5% | TK-10 renal 101% | SR leukemia 70% | OVCAR-5 ovarian 120% | OVCAR-4 ovarian 99.2% | SK-OV-3 ovarian 102% | IGROV1 ovarian 81.8% | NCI/ADR-RES ovarian 103%

C[C@]12CC[C@H]3[C@@H](C[C@@H]4N=C(c5ccc(O)cc5)S[C@@]45C[C@H](O)CC[C@]35C)[C@@H]1CC[C@@H]2O
inactive: NCI-H226 lung 110% | NCI-H322M lung 92.8% | NCI-H522 lung 41.2% | A549/ATCC NSCLC 52.1% | COLO 205 colon 77.7% | MALME-3M melanoma 72.4% | SNB-75 CNS 26.4% | SK-MEL-2 melanoma 44.9% | EKVX NSCLC 63.6% | TK-10 renal 89.3% | ACHN renal 46% | OVCAR-5 ovarian 106% | OVCAR-4 ovarian 81.8% | SK-OV-3 ovarian 38.6% | IGROV1 ovarian 80.7% | NCI/ADR-RES ovarian 76.8%
active: SR leukemia 5.95%

COc1ccccc1N1CCN(CCc2c[nH]c3cc4c(cc23)OCO4)CC1
active: HOP-92 NSCLC -8.6% | IGROV1 ovarian -33.9%
inactive: NCI-H226 lung 79.3% | NCI-H322M lung 72.1% | NCI-H522 lung 72% | COLO 205 colon 74.7% | MALME-3M melanoma 92% | SNB-75 CNS 91.6% | SK-MEL-2 melanoma 57.6% | EKVX NSCLC 77.7% | TK-10 renal 89.7% | ACHN renal 77.7% | OVCAR-5 ovarian 60.2% | OVCAR-4 ovarian 99.2% | SK-OV-3 ovarian 104% | NCI/ADR-RES ovarian 86%

CC(C)N=C(NC(C)C)N1CC1
inactive: NCI-H226 lung 108% | NCI-H322M lung 118% | NCI-H522 lung 98.2% | A549/ATCC NSCLC 101% | COLO 205 colon 113% | MALME-3M melanoma 124% | SNB-75 CNS 95.4% | SK-MEL-2 melanoma 112% | EKVX NSCLC 102% | TK-10 renal 122% | ACHN renal 109% | OVCAR-5 ovarian 106% | OVCAR-4 ovarian 104% | SK-OV-3 ovarian 115% | IGROV1 ovarian 123% | NCI/ADR-RES ovarian 113%

O=C(N/N=C/c1ccc(N(CCCl)CCCl)cc1)c1cc(=O)[nH]c(=O)[nH]1
inactive: NCI-H322M lung 92.9% | NCI-H522 lung 96.7% | A549/ATCC NSCLC 106% | MALME-3M melanoma 101% | SNB-75 CNS 92.8% | EKVX NSCLC 115% | TK-10 renal 109% | ACHN renal 94.2% | OVCAR-4 ovarian 109% | IGROV1 ovarian 83.9% | NCI/ADR-RES ovarian 108%
active: NCI-H226 lung 5.48%

[O]=[Sn]([CH]1CCCCC1)[CH]1CCCCC1
inactive: SR leukemia 14.8%
active: NCI-H226 lung -74% | NCI-H322M lung -96.7% | NCI-H522 lung -72.6% | A549/ATCC NSCLC -83.3% | COLO 205 colon -89.9% | MALME-3M melanoma -72.2% | SNB-75 CNS -99.9% | SK-MEL-2 melanoma -63.2% | EKVX NSCLC -24.3% | TK-10 renal -93.8% | ACHN renal -99.3% | OVCAR-5 ovarian -97.1% | OVCAR-4 ovarian -98.7% | SK-OV-3 ovarian -98.2% | IGROV1 ovarian -90.9% | NCI/ADR-RES ovarian -83.2%

O=C1c2ccccc2C(=O)N1[N+](=O)[O-]
inactive: NCI-H226 lung 95.6% | NCI-H322M lung 84.4% | HOP-92 NSCLC 91.1% | NCI-H522 lung 88.7% | A549/ATCC NSCLC 95.4% | COLO 205 colon 116% | MALME-3M melanoma 89.4% | SNB-75 CNS 103% | SK-MEL-2 melanoma 104% | TK-10 renal 93.2% | ACHN renal 111% | SR leukemia 95.4% | OVCAR-5 ovarian 112% | OVCAR-4 ovarian 109% | SK-OV-3 ovarian 114% | IGROV1 ovarian 109% | NCI/ADR-RES ovarian 97.9%

CC1CC=CCC12C(=O)NC(=S)NC2=O (stereo not given)
inactive: NCI-H226 lung 102% | NCI-H322M lung 118% | HOP-92 NSCLC 105% | NCI-H522 lung 101% | A549/ATCC NSCLC 91.2% | COLO 205 colon 122% | MALME-3M melanoma 105% | SNB-75 CNS 81.4% | EKVX NSCLC 95.9% | TK-10 renal 103% | ACHN renal 106% | OVCAR-5 ovarian 103% | OVCAR-4 ovarian 105% | SK-OV-3 ovarian 104% | IGROV1 ovarian 117% | NCI/ADR-RES ovarian 113%

Nc1c(Br)cc2c3c(cccc13)-c1ccccc1-2
inactive: NCI-H226 lung 89.3% | NCI-H322M lung 91.2% | HOP-92 NSCLC 25% | A549/ATCC NSCLC 77.2% | COLO 205 colon 88.2% | SK-MEL-2 melanoma 64.4% | EKVX NSCLC 53.1% | ACHN renal 75.7% | OVCAR-5 ovarian 76.8% | OVCAR-4 ovarian 62.1% | SK-OV-3 ovarian 87.7% | IGROV1 ovarian 48.1% | NCI/ADR-RES ovarian 83.4%
